# From PubChem BioAssay
# Unmarked numbers belong to inactive results. The rule behind the calls is not given here.
# Target: Pantothenate synthetase (Mycobacterium tuberculosis (strain ATCC 25618 / H37Rv)) (UniProt P9WIL5)
# Experiment: Coupled enzyme confirmation of inhibitors against recombinant Mtb PanC (AID 375);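 note: 0% = full reaction with vehicle and 100% = no enzyme background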
# Details: coupled enzyme assay; at 10 µM, stronger effect = higher value
# Sequence of Pantothenate synthetase (Mycobacterium tuberculosis (strain ATCC 25618 / H37Rv)) (P9WIL5 whole entry, looked up): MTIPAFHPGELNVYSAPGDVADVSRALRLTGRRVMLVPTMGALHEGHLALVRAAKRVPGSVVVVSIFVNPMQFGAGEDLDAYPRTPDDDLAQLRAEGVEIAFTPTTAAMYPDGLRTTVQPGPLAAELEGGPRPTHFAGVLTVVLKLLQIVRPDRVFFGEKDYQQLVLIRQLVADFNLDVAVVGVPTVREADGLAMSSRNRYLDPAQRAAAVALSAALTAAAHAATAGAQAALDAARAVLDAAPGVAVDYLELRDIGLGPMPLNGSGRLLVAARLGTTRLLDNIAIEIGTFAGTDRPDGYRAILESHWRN
row,SMILES,inhibition [%]
1,CC(=O)c1c(C)nn(CC(O)COc2ccc3c(c2)CCC3)c1C (stereo not given),0
2,CCOc1ccc(NC(=O)Cn2nnc(-c3ccccc3F)n2)cc1,2
3,COc1ccccc1Cn1nnc2c(=O)[nH]c(C3CCN(C(=O)c4ccccc4Cl)CC3)nc21,0
4,CC(=O)Nc1cccc(NC(=O)c2ccco2)c1,0
5,CCOC(=O)Cn1c(CN2CCN(c3cccc(Cl)c3)CC2)nc2c1c(=O)[nH]c(=O)n2C,0
6,O=C(NCC1CCCO1)C1CCN(S(=O)(=O)c2cccc3cccnc23)CC1 (stereo not given),0
7,COC(=O)c1cc(OC)c(OCc2cc(C(=O)OC)oc2C)c(OC)c1,2
8,Cc1cccc2c(=O)oc(-c3ccc4c(c3)C(=O)N(CC3CCCO3)C4=O)nc12 (stereo not given),0
9,CN(C)C=Nc1nonc1N,10
10,O=C(O)c1c[nH]c2ccc(S(=O)(=O)N3CCN(c4ccc(F)cc4)CC3)cc2c1=O,0
11,CC(NC(=O)CSc1n[nH]c(=O)n1C1CC1)C12CC3CC(CC(C3)C1)C2 (stereo not given),3
12,N#CC1=C(N)n2c(s/c(=C\c3ccco3)c2=O)=C(C#N)C1c1ccco1 (stereo not given),0
13,COc1cccc(-n2c(SC3CCOC3=O)nc3ccccc3c2=O)c1 (stereo not given),2
14,Cc1ccc(CN2CCN(C(=O)C3CCC3)CC2)cc1,3
15,c1ccc(-c2nnc(CN3CCC4(CC3)OCCO4)o2)cc1,1
16,Cn1c(=O)c(=O)n(C)c2cc(S(=O)(=O)N3CCN(c4cccc(C(F)(F)F)c4)CC3)ccc21,9
17,O=C1c2ccccc2C(Nc2ccc(-c3nc4ccccc4[nH]3)cc2)N1Cc1ccco1 (stereo not given),5
18,COc1cccc(-c2nnc3sc(C4CCCCC4)nn23)c1,4
19,O=C(COc1ccc(F)cc1)Nc1ccc(-n2cnnn2)cc1,0
20,C#CCN1C(=O)C(O)(CC(=O)c2cc(OC)ccc2OC)c2ccccc21 (stereo not given),6

row,SMILES,inhibition [%]
1,COc1ccc(C2C(C(C)=O)=C(O)C(=O)N2C)c(OC)c1 (stereo not given),0
2,CCOc1ccc2[nH]cc(C(=O)N3CCN(CC)CC3)c(=O)c2c1,0
3,Cc1cc(C(=O)Nc2c(C)n(C)n(-c3ccccc3)c2=O)c(C)o1,0
4,O=C(O)C1C2C=CC(C3CC23)C1C(=O)NCCc1ccccc1 (stereo not given),6
5,O=C(COC(=O)C12CC3CC(CC(C3)C1)C2)NCc1ccco1,0
6,O=C(Nc1ccc(N2C(=O)C3C4C=CC(C4)C3C2=O)cc1)Nc1nncs1 (stereo not given),5
7,CCOC(=O)c1cccc(NC(=O)CCn2nnc3ccccc32)c1,0
8,CCN(C(=O)c1cc(Cl)ccc1OC)c1ccccc1,0
9,CCOCC(O)CS(=O)Cc1ccccc1 (stereo not given),0
10,CCCOc1ccc(C2C(C(=O)c3ccc(C)o3)=C(O)C(=O)N2Cc2cccnc2)cc1 (stereo not given),10
11,Cc1cc2ncn(C(=O)N3CCOCC3)c2cc1C,0
12,Cc1ccc(-c2ccc(=O)n(CCC(=O)NCCN3CCCCC3C)n2)cc1 (stereo not given),0
13,Cc1cccc(N(C)C(=O)c2cc3cc4ccc(C)cc4nc3o2)c1,0
14,CC(=O)Nc1ccc(S(=O)(=O)N2CCN=C2C)cc1,3
15,CS(=O)(=O)N(Cc1nc2sc3c(c2c(=O)[nH]1)CCCC3)C1CCCCC1,0
16,Cc1ccc(S(=O)(=O)NCC(=O)N(CC(=O)NC2CCCCC2)Cc2ccco2)cc1,11
17,Cc1c(C(=O)NCc2cccnc2)oc2ccc(S(=O)(=O)N3CCCCC3)cc12,0
18,O=C(CCNS(=O)(=O)c1cccc2nsnc12)Nc1ccc2c(c1)OCCO2,0
19,CNCCCC12CCC(c3ccccc31)c1ccccc12,0
20,CC(C)C1N=C2c3ccccc3N=C(SCC(=O)NCCc3ccc(S(N)(=O)=O)cc3)N2C1=O (stereo not given),0
